# In the supplement of paper PMC3334620:
# The full ranking holds about 33,000 sequences; the median of “E-score (-0.5 to 0.5)” is about -0.012, and the highest 2% start at about 0.29. Shown is part of a subset that was picked to be rich in the highest values.
# Molecular target: T1, Ybr033w (UniProt P38073)
# T1 sequence: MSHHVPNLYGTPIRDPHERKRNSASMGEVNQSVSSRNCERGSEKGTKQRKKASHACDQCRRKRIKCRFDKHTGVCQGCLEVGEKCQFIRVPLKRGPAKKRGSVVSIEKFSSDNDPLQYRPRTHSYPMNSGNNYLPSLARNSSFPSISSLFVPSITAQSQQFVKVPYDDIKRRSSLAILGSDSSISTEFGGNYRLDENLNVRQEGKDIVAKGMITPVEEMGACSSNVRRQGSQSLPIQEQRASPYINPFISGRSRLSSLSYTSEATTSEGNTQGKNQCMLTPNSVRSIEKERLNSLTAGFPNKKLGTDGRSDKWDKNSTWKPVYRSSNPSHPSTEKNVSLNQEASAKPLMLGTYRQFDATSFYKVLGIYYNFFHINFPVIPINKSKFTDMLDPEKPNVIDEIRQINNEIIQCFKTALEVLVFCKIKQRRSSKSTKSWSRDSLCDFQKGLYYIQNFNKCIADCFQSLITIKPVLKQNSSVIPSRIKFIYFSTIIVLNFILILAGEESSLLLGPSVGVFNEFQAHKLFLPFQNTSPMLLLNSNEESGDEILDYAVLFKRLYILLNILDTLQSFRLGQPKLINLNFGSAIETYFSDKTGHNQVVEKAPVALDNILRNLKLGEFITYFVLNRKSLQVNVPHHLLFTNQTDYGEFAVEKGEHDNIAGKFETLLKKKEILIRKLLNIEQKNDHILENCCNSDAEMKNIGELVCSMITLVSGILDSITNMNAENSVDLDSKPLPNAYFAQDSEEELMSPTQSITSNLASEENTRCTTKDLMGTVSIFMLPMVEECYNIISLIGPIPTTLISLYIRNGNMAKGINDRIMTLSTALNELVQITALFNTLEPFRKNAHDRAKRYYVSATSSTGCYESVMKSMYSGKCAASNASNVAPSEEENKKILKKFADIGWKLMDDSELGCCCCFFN
# Assay: PBM E-score (8-mer binding enrichment) (E-score (-0.5 to 0.5)); higher = stronger / more preferred TF binding
# Conditions: protein concentration: 200 nM; construct: GST-full length
# Description: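 Universal 'all 10-mer' protein binding microarrays (Agilent AMADID 015681) probed with GST-tagged S. cerevisiae TFs (full-length or DBD) made by in vitro transcription/translation (PURExpress), about 100-200 nM. Bound TF was detected with fluorescent anti-GST. Each ungapped 8-mer (which stands for itself and its reverse complement) is scored by the PBM enrichment score (E-score), a modified Wilcoxon-Mann-Whitney statistic from -0.5 to +0.5, computed with the Universal PBM Analysis Suite. Scale: above 0.35 generally sequence-specific binding.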
row,Sequence,PBM E-score
1,ACCAAGCG,-0.0846
2,GGACAGAC,-0.174
3,AAATTAGG,0.138
4,AATTCTGC,0.0888
5,ATACAAAG,0.298
6,TAAAACAA,0.177
7,ATATATTG,0.14
8,CACAGCCA,-0.174
9,GCAAGCGC,-0.00847
10,AATTTACT,0.311
11,AATTTTGC,0.142
12,CAGACGAG,-0.108
13,ACGAAAAT,0.259
14,TTGGAAAA,0.298
15,AGTGAATC,0.0239
16,ATAGCTAT,0.13
17,AATATAAT,0.236
18,GCACTTCC,-0.149
19,ACGAATAA,0.0842
20,GTCTTGCA,0.0132
21,ACGACGTA,0.0878
22,CCATCTGA,0.0862
23,CCTTTTCC,-0.15
24,CTTCGCCC,-0.143
25,AAAGTTAA,0.323

row,Sequence,PBM E-score
1,AATTACTA,0.234
2,GATTAAGC,0.104
3,AATAAAAT,0.304
4,ATAATAAT,0.305
5,CTGCGGTC,-0.262
6,ACACACAT,0.117
7,ATCCGGGG,0.181
8,GAAGATAC,0.17
9,AAAAATTG,0.221
10,ATTACTCA,0.296
11,GGAGAACA,0.026
12,AATCAATC,0.0849
13,AAAATGGG,-0.032
14,CATCGAGC,-0.0235
15,CTTCAGAA,-0.028
16,CTCTAGCA,-0.0957
17,GAATAAGA,0.0352
18,CACTGGGA,-0.0293
19,TATAAATA,0.289
20,ACCAAGCC,-0.0301
21,GTTATGGA,0.108
22,ATGGCAAG,-0.0226
23,GGACGCGA,-0.0773
24,AGGATTAT,0.306
25,GGAATTAC,0.291

row,Sequence,PBM E-score
1,AGACTGTA,-0.175
2,CTAGCATA,0.137
3,GCTAATTA,0.175
4,AATGCCAA,0.112
5,ATAATAAA,0.366
6,AACTAGAC,0.0442
7,GATACTGA,0.0886
8,ACGGAAGT,0.0483
9,ATAATATC,0.28
10,AGTGAAGC,-0.0225
11,TGCATAAA,0.218
12,AACGATGA,0.0671
13,CAATATTG,0.199
14,AATAGGAA,0.29
15,GGTATTTA,0.125
16,GCTACAAC,0.0399
17,TACGAGTA,0.297
18,GGTAATTA,0.175
19,GCTATTAA,0.201
20,ATTTACAA,0.31
21,AATAGTGC,0.123
22,CTGCGTGA,0.0319
23,ATAATTAT,0.372
24,ATATTAAG,0.285
25,ATAAGGAC,-0.0427

row,Sequence,PBM E-score
1,GTCGGCCA,-0.277
2,GACAGCAC,-0.00022
3,ATTACAGC,-0.21
4,GATGCTCA,-0.113
5,AAAAAGCG,0.112
6,ATATTCTG,0.157
7,GACTCCCA,-0.305
8,CAATGAAC,0.00305
9,AAATATAG,0.305
10,ATTCAGTA,0.13
11,GAAGACTC,-0.0221
12,ATAATGAG,0.0777
13,ATACTTTC,0.177
14,ATACGCCG,-0.149
15,TACGGGGA,-0.183
16,GGAAGAAC,0.461
17,AAGAGGGG,-0.226
18,CCTGCAAC,-0.034
19,CGTATTAA,0.108
20,AATTGTCA,0.139
21,CTGACTCA,-0.0835
22,GCATGATA,0.109
23,ACTGCGAA,-0.0623
24,AGAGTAAA,0.0304
25,AACTTGAG,-0.167

row,Sequence,PBM E-score
1,AATGATTA,0.251
2,CATATTAA,0.347
3,GACGGAAA,0.227
4,TCAAGAAA,0.291
5,AAAAACCT,0.307
6,ACTAGATC,-0.0476
7,ACTATTTA,0.235
8,ATAGGTGG,-0.108
9,CTTACTAA,0.143
10,TGCCAACA,0.0786
11,CGCCCAGA,-0.174
12,ATATCTTC,0.218
13,GTATTTAA,0.267
14,AATATTAC,0.283
15,AAAAACAT,0.21
16,CGTGGAAA,0.182
17,AACTTGAT,0.333
18,CGAATTGC,-0.0195
19,AGAGTGTG,-0.0636
20,GAAGCGCC,-0.0866
21,ATTCCGGG,0.188
22,AAAATCAG,0.188
23,ATCTATTC,0.132
24,GGGAACAA,0.381
25,ACTCCCCT,-0.002

row,Sequence,PBM E-score
1,TGGAACCA,0.0554
2,ATTAACCC,0.237
3,CCGGATTA,0.34
4,CTATATAA,0.152
5,CCCACAAC,-0.108
6,GGTCCGAA,-0.0173
7,GTTAATAA,0.329
8,AAACTTCC,0.068
9,AACCATTC,0.166
10,AATTTAGG,0.229
11,AAATTAAC,0.251
12,ATAAATTG,0.365
13,CTTATATA,0.334
14,CAACCGAC,0.107
15,GAAATCTC,-0.0338
16,TCACCTAA,0.0978
17,AGGCAAAA,0.222
18,AATATCAC,0.239
19,CCCTTACC,-0.131
20,ACCTACCG,-0.0859
21,ATATTCGG,0.0327
22,AGGATCAA,0.317
23,GTTAAGGA,0.121
24,GAACAATA,0.412
25,GCCCTCTA,-0.176

row,Sequence,PBM E-score
1,CGTTAAAA,-0.0301
2,AAGCTTAC,0.0655
3,ACATATTA,0.349
4,ATAAAGAA,0.291
5,CAGCGAAC,0.0498
6,ATTATTCA,0.231
7,AACTGCTT,0.0101
8,CTTACTTA,0.0259
9,ACGAGTGC,-0.0558
10,AATTCTCA,0.204
11,CCTTTGCA,0.0151
12,GTGTGTTA,0.292
13,ATTTTTGC,0.308
14,CTTCTTCC,0.0741
15,AAAAAGTT,0.314
16,CAGGGTAC,-0.158
17,AGAATAAT,0.163
18,TCTATTAA,0.292
19,AAAAATTT,0.283
20,GCTTAATA,0.0557
21,ATTCAGAC,0.0909
22,AAAAATAA,0.275
